Results reported in PubChem BioAssay AID686978 (National Center for Advancing Translational Sciences (NCATS), 2013).
Several values for one entry are separate records, joined by “and”; a condition that tells them apart may be missing. Equal values may be shown once. Screen size: about 420,000 compounds; about 64,000 (15%) were called active. Where a call stands in place of a potency, no number is given. Roughly 27% stayed inconclusive and do not appear here. The call rests on the fitted dose curve; in most records, active means well fitted inhibition curve with a large enough effect; inconclusive means small, poorly fitted or top-dose-only effect; inactive means flat fitted curve, though single readings scatter. The full list was thinned out, with actives kept by preference.
Potency means the concentration at half of the fitted maximal effect.

Assay: qHTS for Inhibitors of human tyrosyl-DNA phosphodiesterase 1 (TDP1): qHTS in cells in absence of CPT; further: nearly all actives have a fitted effect of over 55% in size
Conditions: DT40 Tdp1-/- hTDP1 cells, no CPT, ATP luminescence, 48 h; series mostly up to 46.2 µM
Summary of the method: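 Camptothecin absent (DMSO only). Human TDP1-complemented DT40 knockout cells, 400 cells/well, 37 °C for minimum 48 hr; ATP measured via CellTiter-Glo, 30 min dark incubation, luminescence.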
For `COc1cc(Cl)ccc1Nc1ncc(C(=O)N2CCN(c3ccccc3OC)CC2)c2ccccc12`, the Potency was 5.8 µM (active).
In the case of `CC(C)(Cc1c[nH]c2ccc(Cl)cc12)NCCOc1ccccc1OCC1CC1`, the Potency is reported as 26.6 µM (active) and 5.17 µM (active).
In the case of `C/C(CCc1c[nH]c2ccccc12)=N\O`, the Potency is reported as “inactive”.
With `COc1ccccc1C1=NCc2nnc(CSC)n2-c2ccc(Cl)cc21` the Potency was “inactive”.
With `CCCC(C)n1[nH]c(=O)c2c1NC(=O)CSC2c1ccc(OC)c(OC)c1` (configuration not stated) the Potency was “inactive”.
With `Cc1nc2nc(C)c(CCC(=O)N3CCC4(CC3)OCCO4)c(C)n2n1` the Potency was “inactive”.
In the case of `C[C@]12CCC3C(CC[C@H]4[C@H](O)[C@H](O)CC[C@]34C)C1CC[C@@H]2O` (some centres not stated), the Potency is reported as “inactive”.
In the case of `COC(=O)C1=C(c2ccc(OCc3ccccc3)cc2)C[C@@H]2CC[C@H]1N2C(=O)NCc1cccc(F)c1`, the Potency is reported as 14.6 µM (active).
With `Cc1cc(C)c2c(c1)NP(=S)(c1ccccc1)N2` (configuration not stated) the Potency was “inactive”.
For `CN(C)C(=O)Oc1ccc2c(c1)O/C(=C\c1ccccc1)C2=O`, the Potency was “inactive”.
With `CC(=NC1CCN(Cc2ccccc2)CC1)c1c(O)n(C)c(=O)n(C)c1=O` the Potency was “inactive”.
For `Cc1cccc(-n2c(O)c(C=NC34CN5CN(CN(C5)C3)C4)c(=O)[nH]c2=O)c1`, the Potency was “inactive”.
With `Cc1ccc(Cl)cc1N1CCN(C(=O)C2CCC(CNS(=O)(=O)c3cccs3)CC2)CC1` (configuration not stated) the Potency was 18.4 µM (active).
For `CC(=O)OC1C2(CC3N4C(=O)C5(CO)SSC4(CC31O)C(=O)N5C)OC(C)C(C)(C)C2=O` (configuration not stated), the Potency was 0.164 µM (active).
With `CN1CCc2cc3c(cc2[C@H]1[C@@H]1OC(=O)c2c1ccc1c2OCO1)OCO3` the Potency was “inactive”.
With `CN1CC[C@H](c2c(O)cc(O)c3c(=O)cc(-c4ccccc4Cl)oc23)[C@H](O)C1` the Potency was 0.0282 µM (active).
With `O=C(CN1CCCC1=O)NCCc1ccccc1` the Potency was “inactive”.
With `COc1ccccc1CNC(=O)Cn1c(=O)oc2cc(Cl)ccc21` the Potency was 18.4 µM (active).
With `CC(Cc1cccs1)NCc1ccc(Cl)cc1` (configuration not stated) the Potency was “inactive”.
With `CC(=CCOc1ccc2ccc(=O)oc2c1)C1=CC(=O)C(C)(C)O1` the Potency was 3.26 µM (active).
With `CCCCCn1c(=O)c(C(=O)Nc2c(C)n(C)n(-c3ccccc3)c2=O)c(O)c2ccccc21` the Potency was 4.61 µM (active).
For `c1ccc(CCNC2CCCCCC2)cc1`, the Potency was “inactive”.
For `O=C1NCN(c2ccccc2)C12CCN(C(c1cccs1)c1nnnn1C1CCCCC1)CC2` (configuration not stated), the Potency was 16.4 µM (active).
With `CCOC(=O)c1c(N)n(CCN2CCOCC2)c2nc3ccccc3nc12` the Potency was “inactive”.
In the case of `C[N+]1(C)CCOC(O)(c2ccc(-c3ccc(C4(O)C[N+](C)(C)CCO4)cc3)cc2)C1` (configuration not stated), the Potency is reported as “inactive”.
With `COc1cccc(N2C(=O)NC(=O)/C(=C\c3cn(C)c4ccccc34)C2=O)c1` the Potency was “inactive”.
In the case of `Fc1cccc(F)c1CN1CCN(Cc2c(F)cccc2F)CC1`, the Potency is reported as “inactive”.
With `CC(C)c1ccc(OCC(=O)N2CCN(C)CC2)c(Br)c1` the Potency was “inactive”.
With `COc1ccc2c(c1)NP(=S)(c1ccccc1)N2` (configuration not stated) the Potency was 16.4 µM (active).
In the case of `CC12CN3CC(C)(CN(C1)C3c1cccs1)C2` (configuration not stated), the Potency is reported as “inactive”.
With `COc1cccc(-c2nc3ccc(N4CCN(C)CC4)cc3[nH]2)c1` the Potency was “inactive”.
With `CN1CCN(Cc2ccc(OC(F)(F)F)cc2)CC1` the Potency was “inactive”.
With `COC(=O)C1=C(c2ccc(Cl)c(C(F)(F)F)c2)C[C@@H]2CC[C@H]1N2C(=O)NC1CC1` the Potency was 10.3 µM (active).
With `CC(=NCC1CCCO1)c1c(O)n(-c2ccccc2)c(=O)[nH]c1=O` (configuration not stated) the Potency was “inactive”.
With `O=C1C[C@@H]2OCC=C3CN4CC[C@]56c7ccccc7N1[C@H]5[C@H]2[C@H]3C[C@H]46` (tested in a mixture with another compound) the Potency was “inactive”.
In the case of `CCCCCn1c(=O)c(C(=O)NCc2ccccn2)c(O)c2ccccc21`, the Potency is reported as 20.6 µM (active).
For `Cc1cccc(NC(=O)OC2CN3CCC2CC3)c1` (configuration not stated), the Potency was “inactive”.
For `O=c1[nH]c(O)c(C=Nc2cc(F)cc(F)c2)c(=O)[nH]1`, the Potency was “inactive”.
In the case of `Cc1nc2ccccc2c(=O)n1-c1ccc(Cl)cc1Cl`, the Potency is reported as 23.1 µM (active).
For `COC(=O)C[C@H]1CC[C@H]2NC[C@@H](O)COC[C@@H]2O1`, the Potency was “inactive”.
With `COC(=O)C(O)(c1ccc(NC(=O)c2ccco2)c(OC)c1)C(F)(F)F` (configuration not stated) the Potency was “inactive”.
With `CCC1(CC(C)c2ccccc2)C(=O)NC(=O)NC1=O` (configuration not stated) the Potency was “inactive”.
In the case of `O=C1NC(=O)N(Cc2ccco2)C(=O)/C1=C\c1cccn1CCOc1ccccc1`, the Potency is reported as “inactive”.
In the case of `O=C(N/N=C/c1c(O)n(Cc2ccccc2)c(=O)[nH]c1=O)c1ccccc1`, the Potency is reported as “inactive”.
With `CCOC(=O)c1ccc(N2C(=O)c3[nH]nc(-c4ccccc4)c3C2c2ccc(C(C)C)cc2)cc1` (configuration not stated) the Potency was 25.9 µM (active).
For `Cc1ccc(OC(=O)N(C)C[C@@H]2OCc3cnnn3CCCC(=O)N([C@H](C)CO)C[C@@H]2C)cc1`, the Potency was “inactive”.
In the case of `CC(=O)c1c(O)c(C)c(O)c(Cc2c(O)c3c(c(C(=O)/C=C\c4ccccc4)c2O)OC(C)(C)C=C3)c1O`, the Potency is reported as 13.3 µM (active).
In the case of `CN(Cc1cccc2ncccc12)C(=O)c1cnn(-c2nccc(-c3ccccc3F)n2)c1C1CC1`, the Potency is reported as 3.66 µM (active).
With `COc1cccc(C(=O)N2C[C@H]3C[C@@H](C2)c2cccc(=O)n2C3)c1` the Potency was “inactive”.
For `CC1C2Cn3c(nc4ccccc43)C1N(C)O2` (configuration not stated), the Potency was “inactive”.
With `Cc1cccc2c(CCN)c[nH]c12` the Potency was “inactive”.
For `CN(C)C(=O)Oc1cc(OC(=O)N(C)C)cc(C(O)CNC(C)(C)C)c1` (configuration not stated), the Potency was “inactive”.
With `N=c1ccccn1Cc1ccccc1` the Potency was “inactive”.
With `O=c1c2ccccc2nc(-c2ccc(Cl)cc2Cl)n1-c1ccncc1` the Potency was “inactive”.
In the case of `O=C(O)CCn1cc(C=C2C(=O)NC(=S)NC2=O)c(-c2cccc(Br)c2)n1`, the Potency is reported as “inactive”.
For `Cc1ccc(P(=S)(c2ccc(C)o2)N2CCOCC2)o1`, the Potency was “inactive”.
In the case of `Cc1c(C(=O)O)cccc1-n1c(C)cc(/C=C2\C(=O)NC(=O)N(c3ccc4c(c3)OCO4)C2=O)c1C`, the Potency is reported as “inactive”.
In the case of `CCc1ccc(N(CC)C(=O)CCn2cnc3onc(-c4ccc(F)cc4)c3c2=O)cc1`, the Potency is reported as 13 µM (active).
With `COc1ccccc1C(=O)N[C@@H]1c2ccccc2C2(CCN(Cc3nc(C(C)C)cs3)CC2)[C@H]1O` the Potency was 1.64 µM (active).
With `COc1ccccc1-n1c(O)c(C=NC2CC2)c(=O)[nH]c1=O` the Potency was “inactive”.
With `COC1=C[C@]23CCCN2CCc2cc4c(cc2[C@@H]3[C@@H]1O)OCO4` the activity change, negative = growth inhibition was -13.2% [at 9.04 µM] (inactive).
For `CCOC(=O)C1CN(C)CCC1=O` (configuration not stated), the Potency was “inactive”.
With `CC[C@H]1CN2CCc3cc(OC)c(OC)cc3[C@@H]2C[C@@H]1C[C@H]1NCCc2cc(OC)c(OC)cc21` the Potency was 150 nM (active) and 36.6 nM (active).
For `C[C@@]1([C@@H](NP(=O)(c2ccccc2)c2ccccc2)c2ccccc2)C[C@H]1CCO`, the Potency was 18.4 µM (active).
In the case of `COc1cc(C(c2c(O)c3ccccc3oc2=O)c2c(C)n(C)n(-c3ccccc3)c2=O)ccc1O` (configuration not stated), the Potency is reported as “inactive”.
In the case of `COc1ccc(CCn2c(O)c(C=NCCCn3ccnc3)c(=O)[nH]c2=O)cc1OC`, the Potency is reported as “inactive”.
For `Cc1ccccc1N1C(=O)NC(=O)/C(=C\c2cc(C)n(C)c2C)C1=O`, the Potency was “inactive”.
